# Compound activity as filed in PubChem.
# Only some compounds are listed: those with a hit (about 3% of all), similar ones and a draw of the others.
# SENP8 block-1: SENP8 protease inhibitors, primary screen, biochemical, luminescence. inhibition, % at 10 µM. hit rate 1.2% among 330,000. AID 2540, 2010. purified SENP8, Z-RLRGG-aminoluciferin cleavage; in the data active = inhibition above about 50%
# SENP7 inh: SENP7 protease inhibitors, primary screen, biochemical, luminescence, uHTS | recombinant SENP7, Z-RLRGG-aminoluciferin luminescence, 40 min | Sentrin-specific protease 7 (Homo sapiens), Q9BQF6 | hit rate 1.5% among 330,000 | inhibition, % at 5 µM;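 active = inhibition above about 50% at the single test dose, limit read from the data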;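 also: plate controls were DMSO with enzyme for no effect and no enzyme buffer wells for full effect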
# Target sequence (Q9BQF6 706-1050 limits assumed): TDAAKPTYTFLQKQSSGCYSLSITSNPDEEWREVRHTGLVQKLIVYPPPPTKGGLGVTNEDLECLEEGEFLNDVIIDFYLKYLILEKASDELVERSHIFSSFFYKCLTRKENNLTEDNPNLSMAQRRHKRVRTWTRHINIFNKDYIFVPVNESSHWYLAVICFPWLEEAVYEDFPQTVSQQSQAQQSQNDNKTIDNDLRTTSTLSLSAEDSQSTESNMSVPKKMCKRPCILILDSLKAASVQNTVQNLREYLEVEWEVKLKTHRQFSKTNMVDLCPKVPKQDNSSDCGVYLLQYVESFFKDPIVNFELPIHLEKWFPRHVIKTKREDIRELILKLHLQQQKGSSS
# PPC-1+TRAIL kill: compounds killing PPC-1 cancer cells with TRAIL present, primary screen, TRAIL potentiator project, ATPLite luminescence, uHTS; hit rate 0.41% among 220,000; cell killing (% activity), % at 4 µM or 5 µM; AID 1443, 2008; PPC-1 cells + TRAIL, ATPLite viability luminescence;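 active = cell killing above 50% in the first pass at 4 µM, then a duplicate retest at 5 µM averaging 50% or more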;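 also: plate controls were cells with TRAIL plus DMSO for no effect and medium-only wells lacking cells for full effect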
# TRAIL sens C8: viability loss with TRAIL in NB7+C8 cells, primary screen, TRAIL sensitizer project, cell-based, ATPlite luminescence. inhibition (viability loss, TRAIL sensitization), % at 10 µM. hit rate 1% among 360,000;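 active = compounds causing at least 50% loss of cell viability in the single-dose screen, relative to plate controls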
# SENP8 block-2: human SENP8 protease inhibitors, primary screen, biochemical, fluorescence, Nedd8 protein substrate, uHTS | recombinant SENP8 | inhibition, % at 20 µM | hit rate 0.64% among 360,000 | AID 602440, 2012; in the data active = inhibition mostly above about 40%, no sharp cut-off; inactive = mostly below about 27%
# SENP6 inh: SENP6 protease inhibitors, primary screen, biochemical, luminescence, uHTS; Sentrin-specific protease 6 (Homo sapiens), Q9GZR1; Recombinant SENP6 catalytic domain, aminoluciferin luminescence; inhibition, % at 10 µM; hit rate 1.8% among 330,000;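 active = inhibition above about 50% at the single tested dose, limit read from the data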;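 also: plate controls were DMSO wells with enzyme for no effect and DMSO wells lacking enzyme for full effect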
# SENP8 conf: SENP8 protease inhibitors, retest, confirmation, biochemical, luminescence, single concentration. shares compounds with SENP7 inh. Recombinant SENP8, Z-RLRGG-aminoluciferin luminescence, 60 min. inhibition, % at 12.5 µM. hit rate 40% among 6,200. AID 488912, 2010;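 active = mean inhibition across replicates above about 50%, limit read from the data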
# SENP6 confirm: SENP6 protease inhibitors, confirmation, biochemical, luminescence, single concentration | shares compounds with SENP7 inh | recombinant SENP6, Z-RLRGG-aminoluciferin luminescence | inhibition, % at 12.5 µM | hit rate 58% among 6,200 | AID 488915, 2010
# SENP7 confirm: SENP7 protease inhibitors, retest, confirmation, biochemical, luminescence, single concentration. shares compounds with SENP7 inh. recombinant SENP7, Z-RLRGG-aminoluciferin luminescence, 40 min. inhibition, % at 12.5 µM. hit rate 69% among 6,200. AID 488917, 2010
# Casp3 SENP sel: caspase-3 protease inhibitors, confirmation, selectivity assay for SENP inhibitor project, biochemical, single concentration; shares compounds with SENP7 inh; purified caspase-3, Z-DEVD-aminoluciferin luminescence, 60 min; inhibition, % at 12.5 µM; hit rate 60% among 6,200; AID 488918, 2010;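 active = mean inhibition above about 50%, limit read from the data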;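 also: plate controls were enzyme with DMSO for no effect and wells without caspase-3 for full effect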
# Target sequence (P42574 28-227 limits assumed): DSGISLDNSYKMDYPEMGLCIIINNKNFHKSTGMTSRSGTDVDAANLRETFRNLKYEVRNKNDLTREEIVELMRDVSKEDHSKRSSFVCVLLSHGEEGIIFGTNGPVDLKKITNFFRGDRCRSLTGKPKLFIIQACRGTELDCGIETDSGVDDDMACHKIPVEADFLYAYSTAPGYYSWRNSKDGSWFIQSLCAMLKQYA
# SENP luc ctr: luminescence interference (SENP counter-screen); shares compounds with SENP7 inh; Pre-incubated SENP8/Z-RLRGG-aminoluciferin, luciferase luminescence interference; inhibition, % at 12.5 µM; hit rate 39% among 6,200; AID 488919;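 active = mean inhibition above about 50% when retested at one dose, limit read from the data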;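 also: plate controls were DMSO wells with completed reaction for no effect and substrate without enzyme for full effect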
# Active calls of the source: *; x = no result shown.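 The calls were made as follows, unless noted: active = mean inhibition above about 50% in the one-dose retest (limit read from the data); inactive = the rest.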
SMILES,SENP8 block-1,SENP7 inh,PPC-1+TRAIL kill,TRAIL sens C8,SENP8 block-2,SENP6 inh,SENP8 conf,SENP6 confirm,SENP7 confirm,Casp3 SENP sel,SENP luc ctr
CN1CCc2c(sc(NC(=O)Cc3ccccc3)c2C(N)=O)C1,-1,-7,x,-15,-65,-20,x,x,x,x,x
C/C(=N\NC(=O)CCc1ccccc1)C1C(=O)c2ccccc2C1=O,20,26,x,15,15,-15,x,x,x,x,x
Cc1ccc2c(NC(=O)c3ccco3)cccc2n1,-1,3,x,-19,2,3,x,x,x,x,x
O=[N+]([O-])c1ccccc1N/N=C\c1ccccc1Cl,84*,97*,19,-4,36,91*,16,17,7,56*,3
O=C(/C=C/Nc1cccc(F)c1)c1ccco1,52*,73*,7,27,-265,82*,-10,72*,94*,85*,78*
O=Cc1ccc(OC(=O)/C=C/c2ccccc2)cc1,-36,-17,x,-2,15,-36,x,x,x,x,x
Brc1ccc(N=NNc2ccccc2)cc1,12,20,x,-4,38,51*,68*,74*,88*,28,46
CCc1ccc(S(=O)(=O)Nc2ccc(Br)cn2)cc1,-2,5,x,12,15,4,x,x,x,x,x
CCCCOC(=O)c1ccc(NC(=O)COC(=O)c2ccc3ncsc3c2)cc1,-10,-11,x,3,-50,-16,x,x,x,x,x
Cc1ccc(NC(=O)CSc2ccccc2)cc1S(=O)(=O)N1CCOCC1,13,-2,x,-15,-28,-1,x,x,x,x,x
CO/N=C/C(C(C)=O)C(=O)Nc1ccc(Cl)cc1Cl (stereo not given),10,-4,34,-11,9,56*,12,15,46,26,16
N#Cc1ccccc1NC(=O)COC(=O)COc1ccccc1[N+](=O)[O-],2,3,-5,17,-27,-12,x,x,x,x,x
O=C(Nc1ccc(N2CCCC2=O)cc1)c1cccc(F)c1,72*,89*,24,30,-4,81*,-12,16,62*,70*,49
O=C(O)c1ccc(OS(=O)(=O)c2ccc(Cl)s2)c(Cl)c1,45,6,x,0,14,56*,34,33,61*,54*,60*
O=C(N/N=C/c1cc([N+](=O)[O-])ccc1O)c1ccncc1,1,41,13,-5,-2,23,x,x,x,x,x
O=C(CSc1nnc(COc2ccc(Cl)cc2)o1)Nc1nccs1,x,x,x,3,4,x,x,x,x,x,x
Cc1ccc(C2(C)NC(=O)N(CC(=O)N3CCN(S(=O)(=O)c4ccc(Cl)s4)CC3)C2=O)cc1 (stereo not given),-6,-9,x,0,-8,-11,x,x,x,x,x
c1ccc(CN2CCOCC2)cc1,1,87*,16,-17,4,-7,4,0,-3,-2,-3
Cc1sc(NC(=O)c2ccccc2)c(C#N)c1-c1ccccc1,25,-5,23,18,-3,62*,6,-7,29,16,1
O=C(COc1ccc2ccccc2c1)Nc1nccs1,66*,77*,46,57*,3,61*,42,89*,99*,81*,76*
COc1ccc(/C=C/C(=O)NC(=S)N2CCOCC2)cc1,46,70*,x,7,-2,70*,62*,56*,83*,80*,67*
N#Cc1ccsc1NC(=O)CCc1ccccc1,60*,70*,-5,-32,8,23,14,28,68*,53*,47
Brc1cccc(-c2nc(-c3ccncc3)no2)c1,50,72*,13,9,5,70*,27,54*,64*,59*,26
CNC(=O)C1(C)CCN1C(=O)Cc1ccc(C(C)C)cc1 (stereo not given),x,x,x,-8,12,x,x,x,x,x,x
Cc1cc(N2CCOCC2)nc2ccc(NC(=O)C3CCCCC3)cc12,x,x,x,12,-320,x,x,x,x,x,x
SMILES,SENP8 block-1,SENP7 inh,PPC-1+TRAIL kill,TRAIL sens C8,SENP8 block-2,SENP6 inh,SENP8 conf,SENP6 confirm,SENP7 confirm,Casp3 SENP sel,SENP luc ctr
Cc1noc(C)c1C(=O)N1CCC1(C)C(=O)NS(=O)(=O)c1cccc(Cl)c1 (stereo not given),x,x,x,-13,11,x,x,x,x,x,x
Cc1ccccc1-c1nc(-c2ccc(NC(=O)c3ccc(Br)o3)cc2)no1,13,2,-15,-7,-6,28,x,x,x,x,x
O=C(Nc1ccccc1)Nc1cccc(Cl)c1,35,55*,18,1,15,60*,58*,58*,86*,44,71*
CCOc1ccc(N2CC(C(=O)Nc3c(C)n(C)n(-c4ccccc4)c3=O)CC2=O)cc1 (stereo not given),-8,-4,-2,11,23,-14,x,x,x,x,x
Cc1ccc(C(=O)Nc2ccc(C(=O)N3CCCCC3)cc2)o1,48,78*,x,-4,3,66*,58*,60*,89*,89*,68*
COc1cccc(N=NC2C(=O)N(C(N)=S)N=C2C)c1 (stereo not given),79*,68*,x,0,25,85*,71*,86*,98*,91*,42
CN1CCN(/N=C/c2ccc(-c3ccccc3)cc2)CC1,79*,83*,21,8,2,22,82*,86*,98*,90*,50*
CCOc1ccc(NC(=O)c2ccc(CN3CCc4ccccc4C3)cc2)cc1,-4,8,x,25,9,-11,x,x,x,x,x
COc1ccc([C@@]23Oc4cc(OC)cc(OC)c4[C@]2(O)[C@H](O)[C@H](C(=O)N(C)C)[C@H]3c2ccccc2)cc1,x,x,x,29,11,x,x,x,x,x,x
Cc1cc(NC(=O)c2sc3ccccc3c2O)no1,75*,73*,x,6,-370,89*,86*,85*,98*,92*,65*
